The nature of experiment [1]: qHTS assay to identify small molecule antagonists of the estrogen related receptor (ERR) signaling pathway from Tox21 library - cell viability counter screen (AID 1224834). Further: nearly all actives have a fitted effect of over 30% in size. Summed up:
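Viability readout (CellTiter-Fluor fluorescence, 30 min at 37 C) multiplexed with the ERR assay; cells treated 17.5 h at 37 C with compounds delivered in DMSO.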
In general terms: In qHTS, concentration-response curves come from the screen itself.

Experiment [2] has as its target Luciferin 4-monooxygenase (Photinus pyralis) (UniProt P08659). Nature of the experiment: qHTS assay to identify small molecule inhibitors of firefly luciferase (AID 1224835). Further: nearly all actives have a fitted effect of over 25% in size. Further: potency means the concentration at half of the fitted maximal effect. An outline of the steps: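 Quantitative HTS format; KM concentrations of both substrates. Purified P. pyralis FLuc activity quantified from luminescence images.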
Experiment [3] is described as follows: qHTS assay to identify small molecule agonists of the constitutive androstane receptor (CAR) signaling pathway - cell viability counter screen (AID 1224836). Further: nearly all actives have a fitted effect of over 45% in size. Summed up:
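Multiplexed viability check: HepG2-CYP2B6-hCAR cells, 15-point compound dosing, 0.75 uM PK11195 final, 23 h at 37 C, CellTiter-Fluor fluorescence.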

Experiment [4] can be described thus: qHTS assay to identify small molecule antagonists of the constitutive androstane receptor (CAR) signaling pathway - cell viability counter screen (AID 1224837). Further: nearly all actives have a fitted effect of over 45% in size. Summed up:
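Fluorescence from CellTiter-Fluor served as the viability signal. Human hepatoma HepG2 cells stably bearing hCAR and CYP2B6-2.2kb received compound plus CITCO (50 nM final) for 23 hr.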

Experiment [5] concerns the target Nuclear receptor subfamily 1 group I member 3 (Homo sapiens) (UniProt Q14994). Nature of the experiment: qHTS assay to identify small molecule antagonists of the constitutive androstane receptor (CAR) signaling pathway (AID 1224838).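 Further: HepG2 cells stably expressing hCAR with CYP2B6 luciferase reporter stimulated by CITCO; nearly all actives have a fitted effect of over 40% in size.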 Summed up: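 Quantitative HTS in double-stable HepG2-CYP2B6-hCAR cells. After 4 h plating, cells get compound (15 concentrations) and CITCO at 50 nM final, incubate 24 h at 37 C, then ONE-Glo luminescence is read.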

Experiment [6] has the same target. Nature of the experiment: qHTS assay to identify small molecule agonists of the constitutive androstane receptor (CAR) signaling pathway (AID 1224839).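 Further: HepG2 cells stably carrying human CAR and a CYP2B6 luciferase reporter; nearly all actives have a fitted effect of over 15% in size.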 An outline of the steps: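 Using human hepatoma HepG2 cells engineered with hCAR and a CYP2B6-2.2kb reporter, 15-concentration compound series were incubated 24 h alongside PK11195 at 0.75 uM final, with luminescence quantified afterwards.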

A short description of experiment [7]: qHTS assay to identify small molecule antagonists of the estrogen related receptor signaling pathway with the pleiotropic PPARgamma coactivator (PGC) from Tox21 10K library - cell viability counter screen (AID 1224840; active means well fitted cell-killing curve with a large enough effect in the repeat runs, not every such curve was filed as active; further: nearly all actives have a fitted effect of over 40% in size). An outline of the steps:
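Compounds in DMSO, alongside positive and negative controls, were pinned onto PGC/ERR cells (2,000 per well). Exposure lasted 17.5 hours at 37 C, followed by a 30-minute CellTiter-Fluor incubation and fluorescence reading.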

Experiment [8] addresses Thyrotropin receptor (Homo sapiens) (UniProt P16473). Nature of the experiment: qHTS assay to identify small molecule agonists of the thyroid stimulating hormone receptor (TSHR) signaling pathway (AID 1224843; calls by dose curve; further: nearly all actives have a fitted effect of over 45% in size). Summed up:
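TSHR-expressing HEK293 cells (800 per well) were exposed to compounds for 30 min at room temperature. cAMP was then detected by HTRF competition with cAMP-d2 and anti-cAMP cryptate, read after 1 h at room temperature. Fifteen concentrations, triplicate.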

Experiment [9] is described as follows: qHTS assay to identify small molecule agonists of the hypoxia (HIF-1) signaling pathway - cell viability counter screen (AID 1224844; calls by dose curve; further: nearly all actives have a fitted effect of over 50% in size; further: potency means the concentration at half of the fitted maximal effect). An outline of the steps:
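Luminescent ATP content (CellTiter-Glo, 30 min, room temperature) served as the viability measure in HRE-bla ME-180 cells exposed to compounds for 17 hrs in low-serum medium (0.5% dialyzed FBS).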

The nature of experiment [10]: qHTS assay to identify small molecule agonists of H2AX (AID 1224845; active means well fitted activation curve with a large enough effect in the signal ratio in the repeat runs, not every such curve was filed as active; the % refers to the signal ratio). An outline of the steps:
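Wild-type CHO-K1 cells plated overnight, then exposed 3 hr at 37C to compounds at 15 concentrations (0.76% DMSO). Lysed, then HTRF anti-pH2AX(S139)-cryptate/anti-H2AX-d2 detection after 24 hr at room temperature; emissions 665 and 620 nm.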

Experiment [11] in a line: qHTS assay to identify small molecule agonists of the hypoxia (HIF-1) signaling pathway (AID 1224846; active means well fitted activation curve with a large enough effect in the signal ratio in the repeat runs, not every such curve was filed as active; the % refers to the signal ratio). Summed up: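 Measured by blue/green FRET after loading CCF4-AM: beta-lactamase expressed from a hypoxia response element in ME-180 cells. Test agents were delivered in DMSO and left 17 hrs; cells had been plated 5 hrs earlier in low-serum (0.5% dialyzed FBS) medium.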

Experiment [12] in a line: qHTS RealTime-Glo MT Cell Viability Assay in HepG2 cells - 24 hour (AID 1224867). Further: nearly all actives have a fitted effect of over 50% in size. Summed up:
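Cell number in HepG2 cultures estimated from NanoLuc luminescence generated by metabolic reduction of a prosubstrate by living cells. The homogeneous, nonlytic format allowed repeated reads at 0, 8, 16, 24, 32 and 40 h of compound exposure.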

A short description of experiment [13]: qHTS RealTime-Glo MT Cell Viability Assay in HEK293 cells - 32 hour (AID 1224868). Further: top concentration of the series differs between compounds; nearly all actives have a fitted effect of over 50% in size. Summed up:
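Homogeneous bioluminescent viability format in HEK293 cells (600 cells/well). Following 5 h at 37 C/5% CO2, 23 nL compound was pintooled; the signal was measured repeatedly during 40 h incubation.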

Experiment [14] can be described thus: A CellTox Green Cytotoxicity Assay to monitor cytotoxicity in HEK293 cells - 0 hour (AID 1224869). Further: nearly all actives have a fitted effect of over 50% in size. An outline of the steps:
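Each value comes from one timepoint of a single continuous run in which HEK293 cells with CellTox Green were exposed to compound for up to 40 h at 37 C, dye fluorescence rising with cell death.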

Experiment [15] is described as follows: qHTS assay to identify small molecule antagonists of the estrogen related receptor signaling pathway with the pleiotropic PPARgamma coactivator (PGC) from Tox21 10K library (AID 1224841; call rule not given here). Summed up:
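Compound exposure ran 18 hours at 37 C in PGC/ERR cells (2,000/well) that had first rested 6 hours in a 37 C/5% CO2 incubator. Luciferase activity was then detected with One-Glo after a 30-minute room-temperature step.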

The nature of experiment [16]: qHTS assay to identify small molecule agonists of the estrogen related receptor signaling pathway with the pleiotropic PPARgamma coactivator (PGC) from Tox21 10K library (AID 1224842). Further: nearly all actives have a fitted effect of over 15% in size. An outline of the steps: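 PGC/ERR reporter cells (NTP line) were seeded 2,000 per well, rested 6 h at 37 C/5% CO2, then pin-dosed with compounds in DMSO for 18 h at 37 C; luciferase read by One-Glo luminescence after 30 min at room temperature.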

Experiment [17] can be described thus: qHTS assay to identify small molecule agonists of H2AX - cell viability counter screen (AID 1224847; calls by dose curve; further: top concentration of the series differs between compounds; nearly all actives have a fitted effect of over 30% in size). Summed up:
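After overnight plating of 1000 CHO-K1 cells per well, a 15-concentration compound series was applied for 3 hr at 37C. Luminescence from CellTiter-Glo, read following 30 min at room temperature, reflected cell viability.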

Experiment [18] in a line: qHTS assay to identify small molecule antagonists of the estrogen related receptor (ERR) signaling pathway from Tox21 library (AID 1224848). Further: nearly all actives have a fitted effect of over 50% in size. Summed up: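 Cells: ERR line, 2,000/well; 6 h preincubation 37 C/5% CO2. Cpd in DMSO via pin tool; 18 h, 37 C. ONE-Glo, 30 min RT, luminescence.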
Experiment [19] in a line: qHTS assay to identify small molecule agonists of the estrogen related receptor (ERR) signaling pathway from Tox21 library (AID 1224849; calls by dose curve; further: nearly all actives have a fitted effect of over 15% in size). To be noted: ERR reporter cell line, ONE-Glo luciferase, 18 h; at 92.4 µM (top of the series) unless noted. An outline of the steps:
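We plated ERR reporter cells, waited 6 h, added compounds in DMSO by pin tool and incubated them 18 h at 37 C. ONE-Glo was then added and luminescence read after 30 min.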

A short description of experiment [20]: qHTS RealTime-Glo MT Cell Viability Assay in HepG2 cells - 40 hour (AID 1224870). Further: nearly all actives have a fitted effect of over 50% in size. Summed up:
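HepG2 cells mixed with RealTime-Glo MT reagents (NanoLuc plus cell-permeant prosubstrate) were seeded at 600 cells/well, incubated 5 h at 37 C/5% CO2, then pinned with compounds in DMSO; nonlytic luminescence tracked viability during 40 h treatment.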

Unmarked numbers belong to inactive results. Inconclusive results are not listed. Activity calls are given as the source filed them. Unless noted, the call rests on the fitted dose curve; in most records, active means well fitted curve in the direction sought with a large enough effect in the repeat runs; inconclusive means weak or mixed curves; inactive means no such curve, though single readings can be large; an effect the other way counts as inactive or inconclusive.
On the % scale 0 is the no-effect control and ±100 the full control effect.

Chain of Nuclear receptor subfamily 1 group I member 3 (Homo sapiens) (Q14994 whole entry, looked up): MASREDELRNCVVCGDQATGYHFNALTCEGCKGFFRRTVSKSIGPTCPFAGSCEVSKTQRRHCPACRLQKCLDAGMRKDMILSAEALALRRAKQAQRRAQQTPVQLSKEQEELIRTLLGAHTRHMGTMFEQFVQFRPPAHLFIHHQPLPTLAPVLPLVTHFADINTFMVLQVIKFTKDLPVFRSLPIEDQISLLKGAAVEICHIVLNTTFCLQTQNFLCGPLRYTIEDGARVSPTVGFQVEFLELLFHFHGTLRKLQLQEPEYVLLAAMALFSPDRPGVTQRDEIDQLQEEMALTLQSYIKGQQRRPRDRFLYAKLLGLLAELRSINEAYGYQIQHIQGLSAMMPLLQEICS
Chain of Luciferin 4-monooxygenase (Photinus pyralis) (P08659 whole entry, looked up): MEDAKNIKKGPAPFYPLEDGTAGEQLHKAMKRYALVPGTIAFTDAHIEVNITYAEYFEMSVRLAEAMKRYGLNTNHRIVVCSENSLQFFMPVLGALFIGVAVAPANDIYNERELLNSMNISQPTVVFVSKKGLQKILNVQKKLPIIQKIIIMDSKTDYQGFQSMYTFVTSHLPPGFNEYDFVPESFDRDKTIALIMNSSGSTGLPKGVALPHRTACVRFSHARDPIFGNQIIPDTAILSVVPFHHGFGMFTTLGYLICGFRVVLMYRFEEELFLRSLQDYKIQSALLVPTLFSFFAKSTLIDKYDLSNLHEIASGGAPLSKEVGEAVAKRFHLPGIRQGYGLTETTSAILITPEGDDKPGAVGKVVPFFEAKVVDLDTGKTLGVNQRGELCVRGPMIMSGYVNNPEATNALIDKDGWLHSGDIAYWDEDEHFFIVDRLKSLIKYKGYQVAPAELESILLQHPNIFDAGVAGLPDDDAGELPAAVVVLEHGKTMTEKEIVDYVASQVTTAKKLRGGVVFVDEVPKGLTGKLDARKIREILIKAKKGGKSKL
Chain of Thyrotropin receptor (Homo sapiens) (P16473 whole entry, looked up): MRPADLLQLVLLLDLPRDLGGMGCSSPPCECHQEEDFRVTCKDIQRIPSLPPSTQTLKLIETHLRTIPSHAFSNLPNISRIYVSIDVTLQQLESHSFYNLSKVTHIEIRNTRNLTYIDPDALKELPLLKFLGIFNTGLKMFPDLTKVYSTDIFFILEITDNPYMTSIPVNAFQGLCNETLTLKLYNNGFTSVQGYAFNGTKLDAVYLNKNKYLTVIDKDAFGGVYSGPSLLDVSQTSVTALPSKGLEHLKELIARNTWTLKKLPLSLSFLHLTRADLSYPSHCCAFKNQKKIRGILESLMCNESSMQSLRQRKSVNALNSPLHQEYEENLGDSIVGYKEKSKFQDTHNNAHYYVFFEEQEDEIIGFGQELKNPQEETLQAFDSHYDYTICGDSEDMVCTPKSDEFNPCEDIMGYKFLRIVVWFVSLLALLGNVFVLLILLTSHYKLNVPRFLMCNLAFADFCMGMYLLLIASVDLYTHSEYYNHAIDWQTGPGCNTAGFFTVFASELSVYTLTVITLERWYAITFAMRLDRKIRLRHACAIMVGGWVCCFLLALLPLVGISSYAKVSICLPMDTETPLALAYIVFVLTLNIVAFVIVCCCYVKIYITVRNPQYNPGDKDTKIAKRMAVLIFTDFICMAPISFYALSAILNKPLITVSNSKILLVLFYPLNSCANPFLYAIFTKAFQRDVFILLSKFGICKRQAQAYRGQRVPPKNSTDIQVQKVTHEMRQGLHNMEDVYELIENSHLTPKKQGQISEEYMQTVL

Regarding `C1COC1`, the Potency entry in experiment [1], in [2], in experiment [3], in experiment [4], in experiment [5] and in experiment [6] was “inactive” throughout. The Potency entry in [7], in [8], in experiment [9], in [10], in experiment [12] and in experiment [13] was “inactive” each time. Also, the Potency result in experiment [14] is “inactive”. For the same compound, in experiment [11], the compound was called inactive.
In the case of `FC(F)(F)c1ccccc1Cl`, the Potency entry in experiment [1], in [2], in experiment [3], in experiment [4], in experiment [5] and in experiment [6] was “inactive” throughout. The Potency result in experiment [7], in [15], in experiment [16], in experiment [9], in experiment [17] and in experiment [18] was “inactive” each time. Further, the Potency result in experiment [12], in experiment [13], in experiment [14] and in experiment [20] was “inactive” throughout. In experiment [11], the compound was classed as inactive. Further, in [19], the activity change, positive = activation was -2.05%.
On to `CO/N=C(/C(=O)N[C@@H]1C(=O)N2C(C(=O)O)=C(COC(N)=O)CS[C@H]12)c1ccco1`, for which the Potency entry in experiment [1], in [2], in experiment [3], in experiment [4], in experiment [5] and in [6] was “inactive” in each case. For the same compound, the Potency entry in [7], in experiment [9], in experiment [10], in experiment [17], in experiment [12] and in [13] was “inactive” each time. For the same compound, the Potency entry in experiment [14] and in [20] was “inactive” throughout. For the same compound, in experiment [11], the outcome was inactive.
For `Cc1ccco1`, the Potency entry in experiment [1], in [2], in experiment [3], in experiment [4], in [5] and in [6] was “inactive” throughout. Besides, the Potency result in experiment [7], in [8], in experiment [9], in [10], in experiment [17] and in [12] was “inactive” in each case. Besides, the Potency result in experiment [13], in experiment [14] and in experiment [20] was “inactive” each time. Further, the result in experiment [11] was inactive.
`CCCCC(CC)COP(=O)(O)O` (stereo not drawn): the Potency entry in experiment [1], in experiment [2], in experiment [3], in experiment [4], in experiment [5] and in experiment [6] was “inactive” each time. The Potency result in experiment [7], in experiment [8], in experiment [10], in [12], in experiment [14] and in experiment [20] was “inactive” each time. Further, the Potency in [9] is 12.5 µM (active). The outcome in experiment [11] was inactive.
For `O=C(Nc1cccc2c(=O)cc(-c3nn[nH]n3)oc12)c1ccc(OCCCCc2ccccc2)cc1`, the Potency result in [1], in experiment [3], in experiment [4], in experiment [5], in experiment [6] and in experiment [7] was “inactive” in each case. Moreover, the Potency result in experiment [8], in experiment [17], in experiment [12], in [13], in [14] and in experiment [20] was “inactive” each time. The figures for the Potency in experiment [2] and in experiment [9] were 27.5 µM (active) and 5.35 µM (active), respectively.
On to `N#CCCN(CCO)CCO`, for which the Potency entry in [1], in experiment [2], in experiment [3], in experiment [4], in experiment [5] and in [6] was “inactive” in each case. Moreover, the Potency entry in [7], in [8], in [9], in experiment [10], in [17] and in experiment [12] was “inactive” each time. The Potency result in experiment [13], in [14] and in experiment [20] was “inactive” in each case. Moreover, the call in experiment [11] was inactive.
With `CCC=CC#N`, the Potency entry in experiment [1], in experiment [2], in experiment [3], in experiment [4], in [5] and in experiment [6] was “inactive” each time. In addition, the Potency result in [7], in [8], in [9], in experiment [10], in [17] and in experiment [12] was “inactive” each time. In addition, the Potency entry in experiment [13], in experiment [14] and in experiment [20] was “inactive” each time. In addition, the compound was called inactive in [11].

(Values after PubChem BioAssay (Tox21).)
